Data reported in the supplement of paper PMC10849652.
Targets with a hit are over-represented here; the source holds about 7,900 in all. About 0.6% of all pairs of compound and target were hits. Values without a mark were called inactive.

Columns and labels:
Experiment in all cases: log2 fold change, soluble protein after heating vs DMSO (PISA); higher = thermal stabilisation; K562 cells, 10 uM, 30 min; active = over 0.2 and 3.5 SD of the protein, either way, in both replicates (recomputed)
[1] = compound: C1COCCN1CCN2C3=CC=CC=C3N=C2NC(=O)C4=CC(=CC=C4)[N+](=O)[O-] [IRAK-1-4 Inhibitor I]
Method in brief: (§1)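 K562 cells at 2×10^6 cells/mL were given 10 μM compound for 30 min. Aliquots then went through 3 min of heating across 48°C-58°C, were pooled, and were extracted in PBS with 0.5% NP-40 at 4°C, and the supernatant after 21,000xg for 90 min was quantified by TMTpro 16plex LC-MS/MS with channel sums equalised. Thermal stability relative to control samples, from duplicates, is given as log2 fold change.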

[2] = compound: C=CC(=O)N1CCC[C@@H](n2nc(-c3ccc(Oc4ccccc4)cc3)c3c(N)ncnc32)C1 [ibrutinib]
Method in brief: as §1

[3] = compound: CC(=O)c1cnc2ccc(-c3cc(Cl)c(O)c(Cl)c3)nc2c1N[C@H]1CC[C@H](CN(C)C)CC1
Method in brief: as §1

[4] = compound: CC(C)(C)Cn1c(N)nc2ccc(-c3[nH]c(C(C)(C)C)nc3-c3ccc(F)cc3)nc21 [ralimetinib]
Method in brief: as §1

[5] = compound: CC(C)(O)CC(=O)NCCn1ccc2ncnc(Nc3ccc(Oc4cccc(C(F)(F)F)c4)c(Cl)c3)c21
Method in brief: as §1

[6] = compound: CC(C)C1=C2N=C(C=C(N2N=C1)NCC3=CC=CC=C3)NCCCCCCN
Method in brief: as §1

[7] = compound: CC(C)C[C@@H](C=O)NC(=O)[C@H](CC(C)C)NC(=O)[C@H](CC(C)C)NC(=O)OCc1ccccc1
Method in brief: as §1

[8] = compound: CC(C)N(C[C@H]1O[C@@H](n2cnc3c(N)ncnc32)[C@H](O)[C@@H]1O)[C@H]1C[C@@H](CCc2nc3cc(C(C)(C)C)ccc3[nH]2)C1 [pinometostat]
Method in brief: as §1

[9] = compound: CC1=C(C(CC(=O)N1)C2=CC=C(C=C2)C(F)(F)F)C(=O)NC3=C(C=C4C(=C3)C=NN4)F
Method in brief: as §1

[10] = compound: CC1=C(C2=C(C=C1)C(=O)C3=CC=CC=C3N2CCCN)C
Method in brief: as §1

[11] = compound: CC1=C(C=C(C=C1)NC(=O)C2=CC(=CC=C2)C(C)(C)C#N)NC3=CC4=C(C=C3)N=CN(C4=O)C
Method in brief: as §1

[12] = compound: CC1=C(C=C(C=C1)NC(=O)C2=CC(=CC=C2)N(C)C)NC(=O)C3=CC=C(C=C3)O
Method in brief: as §1

[13] = compound: CC1=CC=C(C=C1)SC2=C3C=C(SC3=CN=C2)C(=O)N
Method in brief: as §1

[14] = compound: CC1=NC(=CC=C1)C2=C(N=C(N2)C(C)(C)C)C3=CC4=NC=CN=C4C=C3
Method in brief: as §1

[15] = compound: CCCCN(Cc1ccc(C(=O)NO)cc1)C(=O)Nc1ccccc1 [Nexturastat A]
Method in brief: as §1

[16] = compound: CCCS(=O)(=O)Nc1ccc(F)c(C(=O)c2c[nH]c3ncc(-c4ccc(Cl)cc4)cc23)c1F [vemurafenib]
Method in brief: as §1

[17] = compound: CCCS(=O)(=O)Nc1ccc(F)c(C(=O)c2c[nH]c3ncc(Cl)cc23)c1F
Method in brief: as §1

[18] = compound: CCCc1cc(C)[nH]c(=O)c1CNC(=O)c1cc(-c2ccnc(N3CCN(C)CC3)c2)cc2c1cnn2C(C)C
Method in brief: as §1

[19] = compound: CCN(CC)Cc1ccc2cc(COC(=O)Nc3ccc(C(=O)NO)cc3)ccc2c1 [givinostat]
Method in brief: as §1

[20] = compound: CCN(CCCOc1ccc2c(Nc3cc(CC(=O)Nc4cccc(F)c4)[nH]n3)ncnc2c1)CCOP(=O)(O)O [barasertib]
Method in brief: as §1

UniProt Q53GQ0, sequence (Q53GQ0 whole entry, looked up): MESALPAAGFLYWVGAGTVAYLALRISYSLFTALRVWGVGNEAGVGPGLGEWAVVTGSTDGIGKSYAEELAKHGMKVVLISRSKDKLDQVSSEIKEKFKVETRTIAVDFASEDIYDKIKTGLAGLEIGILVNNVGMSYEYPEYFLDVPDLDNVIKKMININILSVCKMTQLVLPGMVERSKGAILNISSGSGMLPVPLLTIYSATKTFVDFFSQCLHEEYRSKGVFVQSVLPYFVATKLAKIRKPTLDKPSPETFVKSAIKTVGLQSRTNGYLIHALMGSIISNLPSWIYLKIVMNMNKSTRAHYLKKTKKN
UniProt Q92538, sequence (Q92538 whole entry, looked up): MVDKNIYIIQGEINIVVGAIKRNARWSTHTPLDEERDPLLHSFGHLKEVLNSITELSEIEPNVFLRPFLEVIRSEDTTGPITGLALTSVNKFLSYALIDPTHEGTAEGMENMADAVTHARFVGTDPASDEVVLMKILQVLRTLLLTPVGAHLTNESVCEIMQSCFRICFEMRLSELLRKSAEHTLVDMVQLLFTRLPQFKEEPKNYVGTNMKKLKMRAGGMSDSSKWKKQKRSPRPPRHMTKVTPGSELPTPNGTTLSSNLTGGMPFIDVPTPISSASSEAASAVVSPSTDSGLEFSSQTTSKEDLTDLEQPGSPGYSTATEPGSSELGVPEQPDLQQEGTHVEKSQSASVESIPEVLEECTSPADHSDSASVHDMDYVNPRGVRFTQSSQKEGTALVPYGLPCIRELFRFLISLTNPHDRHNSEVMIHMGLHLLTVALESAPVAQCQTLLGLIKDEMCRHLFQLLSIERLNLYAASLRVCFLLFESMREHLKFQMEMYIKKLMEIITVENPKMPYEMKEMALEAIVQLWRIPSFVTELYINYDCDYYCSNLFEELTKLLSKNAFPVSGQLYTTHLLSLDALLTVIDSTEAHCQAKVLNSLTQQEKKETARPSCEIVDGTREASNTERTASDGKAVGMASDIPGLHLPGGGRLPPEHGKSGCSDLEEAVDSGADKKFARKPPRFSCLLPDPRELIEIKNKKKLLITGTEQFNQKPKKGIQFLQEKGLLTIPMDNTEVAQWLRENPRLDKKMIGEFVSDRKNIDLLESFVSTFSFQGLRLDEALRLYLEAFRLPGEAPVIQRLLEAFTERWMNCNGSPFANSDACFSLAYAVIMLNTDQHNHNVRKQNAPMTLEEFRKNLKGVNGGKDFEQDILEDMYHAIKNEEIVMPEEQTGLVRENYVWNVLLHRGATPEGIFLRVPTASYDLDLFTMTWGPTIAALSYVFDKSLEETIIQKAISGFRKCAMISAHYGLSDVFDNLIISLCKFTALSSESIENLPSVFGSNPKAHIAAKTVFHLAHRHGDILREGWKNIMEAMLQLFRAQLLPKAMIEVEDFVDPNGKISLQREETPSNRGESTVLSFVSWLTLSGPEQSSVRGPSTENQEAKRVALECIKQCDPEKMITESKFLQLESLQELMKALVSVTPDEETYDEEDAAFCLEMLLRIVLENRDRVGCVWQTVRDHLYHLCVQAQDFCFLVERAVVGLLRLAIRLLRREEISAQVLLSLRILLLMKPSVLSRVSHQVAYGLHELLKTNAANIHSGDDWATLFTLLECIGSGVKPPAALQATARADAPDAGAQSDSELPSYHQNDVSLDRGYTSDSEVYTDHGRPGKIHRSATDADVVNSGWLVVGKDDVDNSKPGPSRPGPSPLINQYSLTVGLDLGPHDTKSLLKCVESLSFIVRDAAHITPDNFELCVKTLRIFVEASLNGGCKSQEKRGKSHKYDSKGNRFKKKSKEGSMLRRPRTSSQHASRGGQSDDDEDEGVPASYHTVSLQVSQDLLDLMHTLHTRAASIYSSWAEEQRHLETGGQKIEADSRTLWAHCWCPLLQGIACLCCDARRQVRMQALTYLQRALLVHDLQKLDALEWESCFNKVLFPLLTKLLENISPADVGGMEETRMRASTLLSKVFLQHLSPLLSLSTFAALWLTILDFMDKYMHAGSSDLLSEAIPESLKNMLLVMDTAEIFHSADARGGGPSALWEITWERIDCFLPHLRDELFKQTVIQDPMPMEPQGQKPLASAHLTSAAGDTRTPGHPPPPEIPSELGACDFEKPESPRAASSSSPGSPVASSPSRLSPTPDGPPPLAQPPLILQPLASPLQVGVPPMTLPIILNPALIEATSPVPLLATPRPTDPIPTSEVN
UniProt Q9H4A6, sequence (Q9H4A6 whole entry, looked up): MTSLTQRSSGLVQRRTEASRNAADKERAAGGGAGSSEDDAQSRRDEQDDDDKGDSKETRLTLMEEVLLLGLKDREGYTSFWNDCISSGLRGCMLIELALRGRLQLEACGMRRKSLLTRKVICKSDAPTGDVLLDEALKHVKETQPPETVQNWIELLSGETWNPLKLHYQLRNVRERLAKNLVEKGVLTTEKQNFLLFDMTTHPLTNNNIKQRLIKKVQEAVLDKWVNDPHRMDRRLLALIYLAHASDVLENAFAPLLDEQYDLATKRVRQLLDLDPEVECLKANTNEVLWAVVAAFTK
UniProt P07910, sequence (P07910 whole entry, looked up): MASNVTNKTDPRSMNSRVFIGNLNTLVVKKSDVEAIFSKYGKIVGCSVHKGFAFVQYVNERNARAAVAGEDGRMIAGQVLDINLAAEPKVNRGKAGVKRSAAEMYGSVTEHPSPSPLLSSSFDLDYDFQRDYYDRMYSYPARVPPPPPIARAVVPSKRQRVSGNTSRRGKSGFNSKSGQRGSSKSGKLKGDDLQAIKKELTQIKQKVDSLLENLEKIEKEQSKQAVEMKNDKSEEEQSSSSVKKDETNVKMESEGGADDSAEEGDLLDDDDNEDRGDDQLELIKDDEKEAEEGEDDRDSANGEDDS
UniProt P0CL80, sequence (P0CL80 whole entry, looked up): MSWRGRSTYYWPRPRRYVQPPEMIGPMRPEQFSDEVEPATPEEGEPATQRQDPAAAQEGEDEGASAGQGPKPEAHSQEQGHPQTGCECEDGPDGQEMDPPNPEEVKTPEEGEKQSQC
UniProt P00367, sequence (P00367 whole entry, looked up): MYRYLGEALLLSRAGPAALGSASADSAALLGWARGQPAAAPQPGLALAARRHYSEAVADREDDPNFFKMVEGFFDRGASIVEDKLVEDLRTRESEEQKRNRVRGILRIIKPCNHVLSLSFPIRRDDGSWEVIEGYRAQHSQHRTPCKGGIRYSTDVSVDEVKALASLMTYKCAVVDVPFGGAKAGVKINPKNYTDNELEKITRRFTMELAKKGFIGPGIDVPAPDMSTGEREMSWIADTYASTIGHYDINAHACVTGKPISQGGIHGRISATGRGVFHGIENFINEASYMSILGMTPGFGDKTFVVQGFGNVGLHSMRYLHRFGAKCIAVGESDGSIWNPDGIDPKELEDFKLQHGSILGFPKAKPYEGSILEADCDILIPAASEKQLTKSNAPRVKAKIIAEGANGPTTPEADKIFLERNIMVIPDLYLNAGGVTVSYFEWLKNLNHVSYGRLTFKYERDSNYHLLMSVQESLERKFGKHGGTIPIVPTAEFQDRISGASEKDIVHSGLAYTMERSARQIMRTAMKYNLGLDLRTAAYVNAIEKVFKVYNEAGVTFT
UniProt Q8NB37, sequence (Q8NB37 whole entry, looked up): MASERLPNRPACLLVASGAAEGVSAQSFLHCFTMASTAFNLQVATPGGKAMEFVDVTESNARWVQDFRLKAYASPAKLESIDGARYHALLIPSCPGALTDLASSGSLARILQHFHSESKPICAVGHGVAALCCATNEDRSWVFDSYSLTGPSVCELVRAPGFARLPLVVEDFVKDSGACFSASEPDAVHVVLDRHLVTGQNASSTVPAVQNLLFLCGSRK
UniProt P15104, sequence (P15104 whole entry, looked up): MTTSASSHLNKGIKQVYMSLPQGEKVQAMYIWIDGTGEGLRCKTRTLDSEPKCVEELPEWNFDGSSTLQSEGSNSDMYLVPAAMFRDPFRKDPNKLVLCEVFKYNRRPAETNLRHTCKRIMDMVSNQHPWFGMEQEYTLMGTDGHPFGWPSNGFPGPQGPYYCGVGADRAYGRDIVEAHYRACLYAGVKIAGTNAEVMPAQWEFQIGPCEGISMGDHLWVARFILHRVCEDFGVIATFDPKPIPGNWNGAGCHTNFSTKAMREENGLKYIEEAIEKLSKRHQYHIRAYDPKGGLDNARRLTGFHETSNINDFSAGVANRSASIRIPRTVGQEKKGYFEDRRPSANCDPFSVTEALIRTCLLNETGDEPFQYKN
UniProt Q13889, sequence (Q13889 whole entry, looked up): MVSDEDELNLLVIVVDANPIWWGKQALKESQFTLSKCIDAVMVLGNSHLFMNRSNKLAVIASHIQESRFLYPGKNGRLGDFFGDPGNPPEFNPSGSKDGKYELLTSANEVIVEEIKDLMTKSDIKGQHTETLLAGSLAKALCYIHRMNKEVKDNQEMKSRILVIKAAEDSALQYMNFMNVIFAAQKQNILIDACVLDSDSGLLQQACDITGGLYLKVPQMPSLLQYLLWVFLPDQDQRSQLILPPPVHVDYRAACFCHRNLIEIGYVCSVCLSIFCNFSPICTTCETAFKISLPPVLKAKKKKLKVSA
UniProt Q10472, sequence (Q10472 whole entry, looked up): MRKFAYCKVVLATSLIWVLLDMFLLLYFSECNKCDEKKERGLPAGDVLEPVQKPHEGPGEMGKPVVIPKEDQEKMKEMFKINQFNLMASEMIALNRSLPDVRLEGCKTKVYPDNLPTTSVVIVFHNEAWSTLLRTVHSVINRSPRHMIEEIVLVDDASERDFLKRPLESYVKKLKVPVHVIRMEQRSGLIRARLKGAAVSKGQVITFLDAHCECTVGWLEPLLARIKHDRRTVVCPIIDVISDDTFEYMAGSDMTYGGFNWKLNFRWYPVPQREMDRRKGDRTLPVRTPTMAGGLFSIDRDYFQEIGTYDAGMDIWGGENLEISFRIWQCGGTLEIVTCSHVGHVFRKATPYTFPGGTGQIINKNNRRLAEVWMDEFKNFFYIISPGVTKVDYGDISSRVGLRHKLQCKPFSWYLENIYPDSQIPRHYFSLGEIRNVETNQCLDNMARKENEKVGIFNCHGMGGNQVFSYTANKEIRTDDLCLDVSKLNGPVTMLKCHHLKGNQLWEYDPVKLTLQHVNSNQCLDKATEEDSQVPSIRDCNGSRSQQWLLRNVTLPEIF

Target | log2 fold change [1] | log2 fold change [2] | log2 fold change [3] | log2 fold change [4] | log2 fold change [5] | log2 fold change [6] | log2 fold change [7] | log2 fold change [8] | log2 fold change [9] | log2 fold change [10] | log2 fold change [11] | log2 fold change [12] | log2 fold change [13] | log2 fold change [14] | log2 fold change [15] | log2 fold change [16] | log2 fold change [17] | log2 fold change [18] | log2 fold change [19] | log2 fold change [20]
HNRNPC isoform 2 (UniProt P07910) | -0.332 | 0.043 | -0.365 | 0.106 | 0.195 | -0.197 | 0.281 | 0.238 | -0.01 | -0.629 | 0.276 | -0.074 | -0.349 | -0.045 | 0.449 | -0.055 | -0.191 | 0.028 | 0.241 | -0.095
GALNT1 (UniProt Q10472) | -0.106 | 0.023 | -0.002 | 0.101 | 0.018 | 0.048 | -0.141 | -0.025 | -0.001 | 0.021 | -0.004 | 0 | 0.03 | 0.067 | 0.001 | 0.02 | -0.021 | -0.055 | 0.003 | 0.007
GLUL (UniProt P15104) | 0.054 | 0.009 | -0.049 | -0.02 | 0.018 | 0.058 | -0.013 | -0.021 | 0.105 | -0.058 | -0.008 | -0.003 | 0.055 | -0.013 | -0.02 | -0.04 | -0.084 | -0.016 | -0.082 | 0.004
GOLPH3 (UniProt Q9H4A6) | 0.033 | -0.035 | -0.023 | -0.005 | -0.031 | 0.31 (active) | -0.005 | -0.013 | 0 | -0.028 | 0.074 | -0.031 | -0.017 | 0.022 | -0.017 | 0.015 | 0.058 | -0.011 | -0.007 | 0.023
H2AFX (UniProt P16104) | -0.049 | 0.077 | 0.044 | 0.193 | 0.036 | -0.008 | 0.308 | 0.368 | -0.019 | 1.02 (active) | -0.088 | -0.006 | -0.231 | -0.073 | 0.754 | -0.232 | 0.329 | 0.1 | 0.328 | -0.11
GABARAPL1 isoform 2 (UniProt Q9H0R8) | 0.031 | -0.057 | -0.065 | -0.003 | -0.024 | -0.369 (active) | 0.092 | -0.044 | -0.047 | 0.023 | -0.008 | 0.003 | 0.006 | 0.002 | -0.013 | -0.016 | -0.025 | -0.007 | 0.044 | 0.021
GBF1 (UniProt Q92538) | -0.033 | -0.049 | -0.044 | 0.017 | -0.05 | -0.088 | 0.015 | 0.115 | -0.016 | 0.007 | -0.049 | -0.071 | -0.012 | -0.028 | 0.078 | 0.028 | 0.059 | 0.014 | 0.07 | 0.028
GLUD1 (UniProt P00367) | 0.02 | 0.04 | 0.068 | 0.023 | -0.038 | -0.049 | 0.012 | 0.023 | -0.076 | 0.125 | 0.179 | -0.007 | -0.054 | -0.011 | -0.063 | -0.012 | -0.02 | 0.136 | -0.062 | -0.007
GLA (UniProt P06280) | 0.034 | 0.026 | -0.031 | -0.05 | -0.052 | -0.199 | 0.015 | 0.02 | 0.052 | -0.051 | -0.016 | 0.027 | -0.001 | 0.011 | 0.005 | -0.009 | -0.038 | -0.039 | 0.04 | 0.005
GAGE12F (UniProt P0CL80) | 0.045 | 0.025 | 0.037 | -0.038 | 0.02 | 0.015 | 0.019 | -0.06 | 0.004 | 0.128 | -0.005 | -0.035 | 0.006 | 0.061 | 0.036 | 0.019 | -0.018 | -0.031 | -0.076 | 0.01
HSD17B12 (UniProt Q53GQ0) | -0.01 | 0.038 | -0.127 | -0.037 | 0.289 (active) | 0.22 | -0.062 | -0.064 | 0.015 | 0.031 | 0.094 | 0.032 | 0 | 0.022 | -0.111 | -0.006 | -0.01 | -0.141 | -0.018 | -0.04
GATD1 (UniProt Q8NB37) | -0.069 | 0.106 | -0.099 | -0.026 | 0.01 | 0.026 | 0.104 | 0.141 | 0.032 | 0 | 0.054 | -0.041 | -0.023 | -0.108 | 0.067 | -0.047 | -0.06 | 0.021 | 0.013 | 0.024
HSPA8 (UniProt P11142) | 0.032 | -0.015 | 0.014 | -0.004 | 0.029 | 0.037 | -0.013 | -0.023 | -0.009 | -0.016 | 0.021 | 0.005 | -0.025 | 0.011 | -0.011 | -0.008 | -0.02 | 0.04 | -0.02 | -0.005
HNRNPK isoform 2 (UniProt P61978) | -0.014 | -0.014 | -0.161 | -0.054 | -0.025 | -0.283 (active) | 0.003 | -0.033 | 0.005 | -0.062 | 0.034 | 0.004 | -0.003 | 0.075 | 0.022 | 0.048 | 0.048 | -0.031 | 0.063 | 0.024
GALNT4 (UniProt Q8N4A0) | 0.038 | 0.011 | -0.061 | -0.003 | -0.41 (active) | -0.041 | -0.002 | 0.014 | -0.004 | 0.072 | 0.008 | 0.017 | -0.029 | 0.013 | -0.049 | -0.037 | -0.001 | -0.01 | 0.005 | 0.011
GTF2H3 (UniProt Q13889) | -0.06 | 0.056 | 0.063 | 0.049 | 0.006 | 0.011 | 0 | 0.06 | -0.074 | 0.02 | -0.094 | -0.008 | -0.024 | 0 | 0.016 | -0.081 | -0.021 | -0.112 | 0.068 | -0.042
